About 79,000 compounds went through this panel and 15% of them were active in at least one assay; those are over-represented in the sample as a whole. Values without a mark were called inactive. Active and inactive are the calls of the source. Cut-off read from the data, not from the text of the source: active = growth inhibition above about 70%; inactive = the rest.

One experiment can be described thus: NCI Yeast Anticancer Drug Screen. Data for the mlh1 strain (AID 171).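 Note: 0% = growth of vehicle-treated control cultures of the same strain.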 Conditions: S. cerevisiae mlh1 strain growth inhibition; at 3.7 µM; active compounds read high. An outline of the steps: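 Yeast carrying a defined genetic alteration in DNA damage repair or cell cycle control were exposed to test compounds. Growth inhibition was measured relative to vehicle-treated controls.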
On to `CS(=O)(=O)SCc1ccc([N+](=O)[O-])cc1`, for which the growth inhibition is 14%.
With `Cc1csc(=S)n1OC(=O)NC1CCCCC1`, the growth inhibition was 99% (active).
On the same count and under the same terms, the figure for `CCOc1ccc(NC(=O)C2=C(C)NC(C)=C(C(=O)Nc3ccc(OCC)cc3)C2c2cccc([N+](=O)[O-])c2)cc1` is -1%; for `CC(C)(C)N=C(NO)c1ccccc1` it is 1%.
Regarding `CCCCC/C(=C(\C#N)C(=O)OCC)c1ccccc1`, the growth inhibition is 1%.
Take `O=C(NCCCl)Sc1ccc(Cl)cc1`: the growth inhibition was 1%.
For `O=C1Nc2ccc(Br)cc2C1=Nc1ccc2c(c1)OCO2`, the growth inhibition is -13%.
Same read-out and setting: the value for `CCC(C)OC(=O)Nc1ccc(C)c(NC(=O)OC(C)CC)c1` (stereo not drawn) was -3%; that for `O=C(O)c1cc2ccc(Cl)cc2c(O)c1C1=CCCCC1` was 24%; that for `CN(C)Cc1cc(N=Nc2ccc(Cl)cc2)ccc1OC(=O)c1ccccc1` was 2%.
For `CN1CCN(C(=O)/C=C/C(=O)c2ccccc2)CC1`, the growth inhibition was 12%.
Still for that read-out and setting: the figure for `CCCC/C=C/C(C)(C(=O)OCC)C(=O)OCC` is -3%; for `Cc1nc(-c2cc3cc([N+](=O)[O-])ccc3oc2=O)cs1` it is -12%.
On the same count and under the same terms, the value for `Cc1nc2ccccc2nc1NNc1ccccc1` was -4%; that for `CN(C)[C@@H]1C(=O)C(C(N)=O)=C(O)[C@@]2(O)C(=O)C3=C(O)c4c(O)cccc4C[C@H]3C[C@@H]12` was -11%.
With `COc1ccc(NC(=O)CC2SC(=Nc3ccccc3C)NC2=O)c([N+](=O)[O-])c1` (stereo not drawn), the growth inhibition is -1%.
With `COc1cc(O)c2c(c1O)C(=O)c1cc(C)ncc1C2=O`, the growth inhibition is 21%.
Same read-out and setting: the figure for `CSc1nnc(SC)nn1` is 6%; for `COc1cc(/C=C2\CCC/C(=C\c3ccc(O)c(OC)c3)C2=O)ccc1O` it is -2%.
For `CN(C)CCNC(=O)c1cccc2cc([N+](=O)[O-])ccc12`, the growth inhibition is 6%.
Same read-out and setting: the figure for `CCC(C)(C)c1ccc(Oc2cccc(C(=O)O)c2)cc1` is -1%; for `CCCCCCSc1ncnc2[nH]ncc12` it is -1%; for `CC(=O)Nc1ccc(/C=C/[N+](=O)[O-])cc1` it is -6%.
For `CCOC(=O)c1[nH]n(-c2ccccc2)c(=O)c1C=NC(=S)C(N)=S`, the growth inhibition was 16%.
As for `CCCC(O)C1CC(C(C)C)CCC1C` (stereo not drawn), the growth inhibition was 0%.
Still for that read-out and setting: the figure for `O=[n+]1c2ccccc2n([O-])c2cc(Br)ccc21` is 19%; for `CN(C)CCNC(=O)c1cccc2c1Oc1c(cccc1[N+](=O)[O-])O2` it is 13%; for `Nc1ncc(-c2ccc(Br)cc2)s1` it is -14%.
In the case of `Cc1cc2cc3cc(C)c(N)cc3nc2cc1N`, the growth inhibition is 3%.
`CC12C(=O)OC(=O)C(c3ccccc31)c1ccccc12`: the growth inhibition was -9%.
Still for that read-out and setting: the value for `c1ccc2c(OCC3CO3)cccc2c1` (stereo not drawn) was 1%; that for `CCOC(=N)c1ccc(O)c(OC)c1` was -3%; that for `Nc1cc(N)c(N=Nc2cccc3c(S(=O)(=O)O)cccc23)cc1N=Nc1cc([N+](=O)[O-])ccc1O` was -21%.
Consider `COC(=O)Oc1cc(Cl)c(Cl)cc1Cl`, for which the growth inhibition is -2%.
Turning to `O=C(O)C1CC(c2ccccc2)=NN1c1ccccc1` (stereo not drawn), the growth inhibition is -14%.
The same measure, in the same setting: the figure for `COc1cc([C@@H]2c3cc4c(cc3[C@@H](Nc3ccc(NC(=O)c5cc([N+](=O)[O-])cn5C)cc3)[C@H]3COC(=O)[C@H]23)OCO4)cc(OC)c1O` is 5%; for `O=C(O)c1ccccc1/C=N/N=C1c2ccccc2-c2ccccc21` it is 2%; for `O=C1CC(=O)c2ccccc21` it is 0%.
The same measure, in the same setting: the figure for `Nc1ncnc2c1ncn2C1OC(CO)CC1O` (stereo not drawn) is -5%.

Still in this experiment, the particulars now being: S. cerevisiae mlh1 strain growth inhibition; at 11.0 µM; active compounds read high.
As for `CS(=O)(=O)SCc1ccc([N+](=O)[O-])cc1`, the growth inhibition was 70% (active).
The same measure, in the same setting: the value for `Cc1csc(=S)n1OC(=O)NC1CCCCC1` was 100% (active); that for `CCOc1ccc(NC(=O)C2=C(C)NC(C)=C(C(=O)Nc3ccc(OCC)cc3)C2c2cccc([N+](=O)[O-])c2)cc1` was 1%.
Still for that read-out and setting: the figure for `CC(C)(C)N=C(NO)c1ccccc1` is 7%; for `CCCCC/C(=C(\C#N)C(=O)OCC)c1ccccc1` it is 5%.
Turning to `O=C(NCCCl)Sc1ccc(Cl)cc1`, the growth inhibition is 2%.
The same measure, in the same setting: the figure for `O=C1Nc2ccc(Br)cc2C1=Nc1ccc2c(c1)OCO2` is -24%; for `CCC(C)OC(=O)Nc1ccc(C)c(NC(=O)OC(C)CC)c1` (stereo not drawn) it is -5%; for `O=C(O)c1cc2ccc(Cl)cc2c(O)c1C1=CCCCC1` it is 41%.
Same read-out and setting: the figure for `CN(C)Cc1cc(N=Nc2ccc(Cl)cc2)ccc1OC(=O)c1ccccc1` is 4%; for `CN1CCN(C(=O)/C=C/C(=O)c2ccccc2)CC1` it is 35%.
The same measure, in the same setting: the value for `CCCC/C=C/C(C)(C(=O)OCC)C(=O)OCC` was -1%.
Turning to `Cc1nc(-c2cc3cc([N+](=O)[O-])ccc3oc2=O)cs1`, the growth inhibition is 10%.
Consider `Cc1nc2ccccc2nc1NNc1ccccc1`, for which the growth inhibition was 7%.
Still for that read-out and setting: the value for `CN(C)[C@@H]1C(=O)C(C(N)=O)=C(O)[C@@]2(O)C(=O)C3=C(O)c4c(O)cccc4C[C@H]3C[C@@H]12` was 36%; that for `COc1ccc(NC(=O)CC2SC(=Nc3ccccc3C)NC2=O)c([N+](=O)[O-])c1` (stereo not drawn) was 0%.
Regarding `COc1cc(O)c2c(c1O)C(=O)c1cc(C)ncc1C2=O`, the growth inhibition was 41%.
Consider `CSc1nnc(SC)nn1`, for which the growth inhibition is 15%.
On the same count and under the same terms, the value for `COc1cc(/C=C2\CCC/C(=C\c3ccc(O)c(OC)c3)C2=O)ccc1O` was -2%; that for `CN(C)CCNC(=O)c1cccc2cc([N+](=O)[O-])ccc12` was 33%.
Turning to `CCC(C)(C)c1ccc(Oc2cccc(C(=O)O)c2)cc1`, the growth inhibition was 14%.
On the same count and under the same terms, the figure for `CCCCCCSc1ncnc2[nH]ncc12` is -2%.
Same read-out and setting: the value for `CC(=O)Nc1ccc(/C=C/[N+](=O)[O-])cc1` was 1%; that for `CCOC(=O)c1[nH]n(-c2ccccc2)c(=O)c1C=NC(=S)C(N)=S` was 43%; that for `CCCC(O)C1CC(C(C)C)CCC1C` (stereo not drawn) was 3%.
Still for that read-out and setting: the value for `O=[n+]1c2ccccc2n([O-])c2cc(Br)ccc21` was 61%.
For `CN(C)CCNC(=O)c1cccc2c1Oc1c(cccc1[N+](=O)[O-])O2`, the growth inhibition is 18%.
`Nc1ncc(-c2ccc(Br)cc2)s1`: the growth inhibition was -1%.
As for `Cc1cc2cc3cc(C)c(N)cc3nc2cc1N`, the growth inhibition was 24%.
With `CC12C(=O)OC(=O)C(c3ccccc31)c1ccccc12`, the growth inhibition is -7%.
On the same count and under the same terms, the value for `c1ccc2c(OCC3CO3)cccc2c1` (stereo not drawn) was 5%.
In the case of `CCOC(=N)c1ccc(O)c(OC)c1`, the growth inhibition was -2%.
Consider `Nc1cc(N)c(N=Nc2cccc3c(S(=O)(=O)O)cccc23)cc1N=Nc1cc([N+](=O)[O-])ccc1O`, for which the growth inhibition was -15%.
On the same count and under the same terms, the figure for `COC(=O)Oc1cc(Cl)c(Cl)cc1Cl` is -7%.
Still for that read-out and setting: the figure for `O=C(O)C1CC(c2ccccc2)=NN1c1ccccc1` (stereo not drawn) is -9%; for `COc1cc([C@@H]2c3cc4c(cc3[C@@H](Nc3ccc(NC(=O)c5cc([N+](=O)[O-])cn5C)cc3)[C@H]3COC(=O)[C@H]23)OCO4)cc(OC)c1O` it is 22%.
Consider `O=C(O)c1ccccc1/C=N/N=C1c2ccccc2-c2ccccc21`, for which the growth inhibition was 1%.
For the molecule `O=C1CC(=O)c2ccccc21`, the growth inhibition is 2%.
For the molecule `Nc1ncnc2c1ncn2C1OC(CO)CC1O` (stereo not drawn), the growth inhibition is 15%.
